For 16 compounds, growth results are on record in PubChem BioAssay (NCI).

Compounds without any hit were thinned out: in the full panel of roughly 83,000, 20% have a hit.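 Each cell line was grown in a 96-well plate and treated with one concentration of compound for 48 hours. Values below 10 were considered active.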 Values without a mark were called inactive. The source made the active and inactive calls.

Test in all cases: NCI-60 one-dose screen, 48 h (100 = growth as untreated, 0 = no growth, -100 = all killed)
In one experiment the test system is T-47D breast. The note with it: 10 µM unless noted.
A further experiment deals with BT-549 breast. The note with it: 10 µM unless noted.
The next experiment relates to MDA-MB-435 melanoma. The note with it: 10 µM unless noted.
Another experiment has as its system SW-620 colon. The note with it: 10 µM unless noted.
The next experiment deals with MCF7 breast. The note with it: 10 µM unless noted.
The test system of another experiment is HCT-116 colon. As to conditions: 10 µM unless noted.
The subject of another experiment is HCC-2998 colon. The note with it: 10 µM.
Another experiment deals with KM12 colon. As to conditions: 10 µM unless noted.

Take `COc1ccc2c(CCc3ccc(Cl)cc3)c3[n+](cc2c1OC)CCc1cc2c(cc1-3)OCO2`: the growth is 24.9% with T-47D breast; 18.5% in the experiment on BT-549 breast; 1.77% (active) in the experiment on MDA-MB-435 melanoma; 73.2% in the experiment with SW-620 colon; 60.4% in the experiment with MCF7 breast; 36.5% with HCT-116 colon. Also, the growth was 36.2% in the experiment on HCC-2998 colon and 34.4% in the experiment with KM12 colon.
On to `Nc1nc(N)c2nc(-c3cccc(O)c3)c(-c3cccc(O)c3)nc2n1`, for which the growth in the experiment on T-47D breast was 2.15% (active); with BT-549 breast it was 47.8%; in the experiment on MDA-MB-435 melanoma, 97.4%; with SW-620 colon, 90.8%; in the experiment with MCF7 breast, 70.1%; in the experiment with HCT-116 colon, 77.9%. Also, the growth in the experiment on HCC-2998 colon is 94.6%; in the experiment on KM12 colon, 90.6%.
On to `COc1cc(-c2nc(C(=O)NCC(=O)O)nn2-c2ccc(Cl)cc2)cc(OC)c1OC`, for which the growth is 99.5% in the experiment on T-47D breast; 106% with BT-549 breast; 108% in the experiment with MDA-MB-435 melanoma; 108% with SW-620 colon; 96.3% with MCF7 breast; 103% with HCT-116 colon. Moreover, the growth in the experiment with HCC-2998 colon is 100%; in the experiment with KM12 colon, 96.3%.
With `O=C(Nc1nc2cccc(-c3ccc(CN4CCS(=O)(=O)CC4)cc3)n2n1)C1CC1`, the growth in the experiment with T-47D breast was 80.4%; in the experiment with BT-549 breast it was 53.6%; in the experiment with MDA-MB-435 melanoma it was 91.3%; in the experiment with SW-620 colon, 30.1%; in the experiment with MCF7 breast, 16.7%; in the experiment on HCT-116 colon, 44.3%. The values for the growth in the experiment with HCC-2998 colon and in the experiment with KM12 colon were 79.2% and 31.7%, respectively.
As to `Cn1c(Nc2ccc(C(F)(F)F)cc2)nc2cc(Oc3ccnc(-c4ncc(C(F)(F)F)[nH]4)c3)ccc21`, the growth in the experiment on T-47D breast was 48.5%; with BT-549 breast it was 37.5%; in the experiment with MDA-MB-435 melanoma it was 28.8%; in the experiment with SW-620 colon, 65.5%; with MCF7 breast, 82.3%; with HCT-116 colon, 32.9%. Also, the growth was 73% in the experiment on HCC-2998 colon and 58.3% in the experiment with KM12 colon.
For `CCCCCC(=O)OCc1ccc(Cl)c(Cl)c1`, the growth is 105% in the experiment with T-47D breast; 109% in the experiment with BT-549 breast; 109% with MDA-MB-435 melanoma; 109% with SW-620 colon; 93.9% in the experiment on MCF7 breast; 101% with HCT-116 colon. The growth in the experiment on HCC-2998 colon was 94.8%; in the experiment with KM12 colon, 103%.
For the compound `COc1ccc(Cc2cc(-c3ccccc3C)n[nH]c2=O)cc1`, the growth was 94.4% in the experiment on T-47D breast; 132% with BT-549 breast; 117% with MDA-MB-435 melanoma; 103% in the experiment on SW-620 colon; 95.4% with MCF7 breast; 98% in the experiment on HCT-116 colon. Besides, the growth in the experiment on HCC-2998 colon was 110%; in the experiment with KM12 colon, 97.9%.
Turning to `C=CCn1c(=O)c2cnc(Nc3ccc(N4CCN(C)CC4)cc3)nc2n1-c1cccc(C(C)(C)O)n1`, the growth in the experiment on T-47D breast was 36.4%; with BT-549 breast it was 1.3% (active); in the experiment with MDA-MB-435 melanoma, -61.7% (active); in the experiment with SW-620 colon, 14.6%; with MCF7 breast, 15.7%; in the experiment on HCT-116 colon it was 2.48% (active). Further, the growth is 9.01% (active) in the experiment with HCC-2998 colon and 0.327% (active) with KM12 colon.
As for `COC(=O)C1CCc2sc3ncnc(Nc4cn[nH]c4C(=O)Nc4ccc(CN5CCN(C)CC5)cc4)c3c21` (stereo not drawn), the growth was 17.8% in the experiment on T-47D breast; -0.677% (active) with BT-549 breast; 22.3% with MDA-MB-435 melanoma; -10.9% (active) in the experiment with SW-620 colon; 4.8% (active) in the experiment on MCF7 breast; 3.34% (active) in the experiment on HCT-116 colon. Also, the growth with HCC-2998 colon was 27.2%; with KM12 colon it was 9.84% (active).
On to `CN1CCN(c2ccc(OC(F)(F)F)c(Nc3ncc4c(n3)-c3c(c(C(N)=O)nn3CCO)CC4)c2)CC1`, for which the growth was 43.9% in the experiment with T-47D breast; 27.8% in the experiment on BT-549 breast; -50.5% (active) with MDA-MB-435 melanoma; 9.76% (active) with SW-620 colon; 22.1% in the experiment with MCF7 breast; 9.89% (active) in the experiment on HCT-116 colon. The growth is 17% in the experiment on HCC-2998 colon and 9.34% (active) in the experiment on KM12 colon.
For `CCOC(=O)Sc1ncnc2nc[nH]c12`, the growth in the experiment with T-47D breast was 34.7%; with BT-549 breast, 50.7%; in the experiment with MDA-MB-435 melanoma, 33.3%; with SW-620 colon it was 68.5%; in the experiment with MCF7 breast it was 18.7%; with HCT-116 colon, 31.2%. The growth in the experiment on HCC-2998 colon was 26.4%; in the experiment with KM12 colon, 59.3%.
Consider `COc1cc2nc(Nc3cccc(Cl)c3)nc(N)c2cc1OC`, for which the growth with T-47D breast was 84.5%; with BT-549 breast, 78.6%; with MDA-MB-435 melanoma it was 84.7%; with SW-620 colon it was 83.6%; in the experiment on MCF7 breast it was 81.5%; in the experiment with HCT-116 colon, 33.7%. The growth with HCC-2998 colon was -59.3% (active); in the experiment on KM12 colon it was 61.4%.
Regarding `CC1(C=O)NC(=O)NC1=O` (stereo not drawn), the growth with T-47D breast is 95.2%; with BT-549 breast, 91.4%; in the experiment on MDA-MB-435 melanoma, 111%; with SW-620 colon, 101%; with MCF7 breast it was 95.6%; in the experiment on HCT-116 colon it was 90.5%. In addition, the growth in the experiment on HCC-2998 colon is 94.7%; in the experiment with KM12 colon, 108%.
On to `CCOc1cc2ncc(C#N)c(Nc3ccc(F)c(Cl)c3)c2cc1NC(=O)/C=C/CN(C)C`, for which the growth in the experiment with T-47D breast was -41.1% (active); in the experiment with BT-549 breast, -35.8% (active); in the experiment on MDA-MB-435 melanoma it was -87.2% (active); in the experiment with SW-620 colon it was -53.8% (active); with MCF7 breast it was -41.7% (active); in the experiment with HCT-116 colon, -79.7% (active). Also, the growth in the experiment on HCC-2998 colon is -49.2% (active); in the experiment on KM12 colon, -83.8% (active).
Turning to `Cc1cc(N(CCNc2ccnc3cc(Cl)ccc23)Cc2ccc3c(c2)OCO3)nc(N2CCN(C)CC2)n1`, the growth in the experiment on T-47D breast was -36.9% (active); in the experiment on BT-549 breast it was 21.6%; with MDA-MB-435 melanoma, -62.6% (active); with SW-620 colon, 2.88% (active); with MCF7 breast, 15.3%; with HCT-116 colon it was 9.43% (active). Moreover, the growth in the experiment with HCC-2998 colon was -30.8% (active); with KM12 colon, 62.6%.
Regarding `CCN1CCN(c2nc(C)cc(N(CCNc3ccnc4cc(Cl)ccc34)Cc3ccc4c(c3)OCO4)n2)CC1`, the growth with T-47D breast was -51.7% (active); with BT-549 breast, 21.5%; with MDA-MB-435 melanoma it was -72.5% (active); in the experiment on SW-620 colon, 3.4% (active); in the experiment with MCF7 breast, 23.8%; in the experiment on HCT-116 colon it was 10.3%. Further, the growth in the experiment on HCC-2998 colon is -29.8% (active); in the experiment on KM12 colon, 55.9%.
